This note sets out measurements from PubChem BioAssay (EPA / NIEHS).

Assay [1] is described as follows: CCTE_Shafer_MEA_dev_firing_rate_mean: CCTE's Neural Network Formation Assay for Mean Firing Rate, Shafer Lab (AID 2284031).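 As to AC50: curve fitted for loss of firing so AC50 reflects decreased mean firing rate.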 Put shortly: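 Spike frequency (spikes/recording length, averaged over active electrodes) was recorded on days 5, 7, 9 and 12 and collapsed to AUC; rat cortical cultures received compound continuously over 12 days of network development.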

The nature of assay [2]: CCTE_Shafer_MEA_dev_per_burst_spike_percent: CCTE's Neural Network Formation Assay for Percent of Spikes in a Burst, Shafer Lab (AID 2284032).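 As to AC50: fitted as a decrease in burst spike percentage below DMSO baseline.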 In outline:
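Value is trapezoidal AUC over recordings on days 5, 7, 9 and 12 of the well-mean fraction of spikes falling in single-electrode bursts; rat cortical cultures exposed continuously from plating, treatment renewed DIV 5 and 9, fitted downward against DMSO.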

Assay [3] is described as follows: CCTE_Shafer_MEA_dev_active_electrodes_number: CCTE's Neural Network Formation Assay for Number of Active Electrodes, Shafer Lab (AID 2284040; active = hit-call score of the fitted dose curve at least 0.9, where 1 is the maximum;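 also: potency for loss of active electrodes versus DMSO so lower counts are hits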). Put shortly:
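Counts electrodes per well firing at least 5 spikes/min, recorded on days 5, 7, 9 and 12 in rat cortical cultures dosed continuously from plating (treatment refreshed DIV 5, 9). Value is the area under the curve over recordings, fitted downward relative to DMSO.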

A short description of assay [4]: CCTE_Shafer_MEA_dev_burst_rate: CCTE's Neural Network Formation Assay for Burst Rate, Shafer Lab (AID 2284042).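 As to AC50: potency for loss of burst rate below DMSO control.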 Put shortly: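 Primary rat cortical neurons on PEI-coated 48-well MEA plates (laminin added with cells at plating) (16 electrodes/well), exposed from plating to day 12, dosing renewed at DIV 5 and 9. Burst rate averaged over active electrodes, recorded DIV 5, 7, 9, 12, summarized as AUC; loss versus DMSO.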

A short description of assay [5]: CCTE_Shafer_MEA_dev_bursting_electrodes_number: CCTE's Neural Network Formation Assay for Number of Bursting Electrodes, Shafer Lab (AID 2284043; active = hit-call score of the fitted dose curve at least 0.9, where 1 is the maximum;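 also: potency is for loss of bursting electrodes relative to DMSO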). Put shortly:
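Counted: electrodes with burst rate ≥1 per 2 min in each well. Cells: primary rat cortex, 1.5 x 10^5/well, on 16-electrode MEA wells. Exposure: DIV 0–12, compound renewed DIV 5 and 9. Recording days 5, 7, 9, 12; AUC vs DMSO baseline.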

Assay [6] is described as follows: CCTE_Shafer_MEA_dev_per_burst_interspike_interval: CCTE's Neural Network Formation Assay for Burst Interspike Interval, Shafer Lab (AID 2284044).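 As to AC50: potency for a decrease of within-burst interspike interval below DMSO level.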 Put shortly:
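Rat cortical primary cultures, 16 electrodes/well; compound from plating, renewed with full media change DIV 5 and 9. Spikes via adaptive detector; per-burst ISI well-mean over active bursting electrodes; AUC of DIV 5/7/9/12 recordings; loss-direction fit vs DMSO.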

Assay [7] in a line: CCTE_Shafer_MEA_dev_burst_duration_mean: CCTE's Neural Network Formation Assay for Mean Burst Duration, Shafer Lab (AID 2284045).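 As to AC50: curve fitted for loss meaning shorter burst duration than DMSO.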 Put shortly:
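Network-formation assay in primary rat cortical neurons; treatment spans twelve days of development. Mean burst duration per well is integrated by trapezoidal AUC and fitted in the loss-of-signal direction against DMSO baseline.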

Assay [8] in a line: CCTE_Shafer_MEA_dev_interburst_interval_mean: CCTE's Neural Network Formation Assay for Mean Interburst Interval, Shafer Lab (AID 2284046).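 Also: well-mean interburst interval of bursting electrodes as AUC over four recording days; curve fitted for decrease in interburst interval relative to DMSO.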 Put shortly:
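Recordings on days 5, 7, 9 and 12 give well-mean interburst interval across actively bursting electrodes, summarized as area under the curve. Cultures: rat cortical neurons, continuous exposure from day 0, compound renewed at feeds; decrease analyzed versus DMSO.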

Assay [9] in a line: CCTE_Shafer_MEA_dev_inter_network_spike_interval_mean: CCTE's Neural Network Formation Assay for Mean Inter-network Spike Interval, Shafer Lab (AID 2284047). Put shortly:
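Primary rat cortical neurons on 16-electrode MEA wells, exposed from plating day 0 through DIV 12, compound renewed at DIV 5 and 9 media changes. Mean interval between network-spike peaks recorded DIV 5, 7, 9, 12; collapsed as trapezoidal AUC, fitted downward versus DMSO.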

Assay [10] is described as follows: CCTE_Shafer_MEA_dev_network_spike_number: CCTE's Neural Network Formation Assay for Number of Network Spikes, Shafer Lab (AID 2284048).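 Also: synchronized bursts across electrodes counted on days 5 7 9 12 and integrated as AUC.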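 As to AC50: fit as a loss of signal meaning fewer network spikes than DMSO.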 Put shortly:
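Extracellular recordings from 16-electrode wells track network formation in rat cortical cultures under continuous treatment from plating. The endpoint is network spike number, expressed as AUC across DIV 5–12 relative to DMSO vehicle.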

A short description of assay [11]: CCTE_Shafer_MEA_dev_network_spike_peak: CCTE's Neural Network Formation Assay for Mean Number of Electrodes in Network Spike, Shafer Lab (AID 2284049).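 As to AC50: fitted for loss of signal meaning fewer electrodes in network spikes than DMSO.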 In outline: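 Continuous 12-day exposure of rat cortical cultures, starting at plating, on MEA plates. Endpoint: electrodes participating in network-spike peaks, AUC across DIV 5–12, DMSO as negative control.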

A short description of assay [12]: CCTE_Shafer_MEA_dev_spike_duration_mean: CCTE's Neural Network Formation Assay for Mean Spike Duration, Shafer Lab (AID 2284051).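 Also: mean network spike duration pooled as area under curve over DIV 5 to 12 recordings.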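 As to AC50: potency for a decrease in mean network spike duration versus DMSO.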 Put shortly: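 Primary rat cortical neurons on 16-electrode MEA wells (PEI-coated, laminin in plating drop), exposed from plating through DIV 12 with compound renewed at DIV 5 and 9. Mean network-spike duration recorded DIV 5, 7, 9, 12; trapezoidal AUC across days, DMSO baseline.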

Assay [13] can be described thus: CCTE_Shafer_MEA_dev_network_spike_duration_std: CCTE's Neural Network Formation Assay for Standard Deviation of Network Spike Duration, Shafer Lab (AID 2284052).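 Also: area under curve of spike duration SD across recording days 5 to 12; hits are decreases in network spike duration SD versus DMSO vehicle.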 In outline:
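Primary rat cortical neurons on PEI-coated 16-electrode MEA wells, exposed from plating day 0 through day 12 with compound renewed at DIV 5 and 9. Network spike duration SD recorded on days 5, 7, 9, 12, collapsed as trapezoidal AUC; loss-of-signal fit versus DMSO.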

Assay [14] is described as follows: CCTE_Shafer_MEA_dev_per_network_spike_spike_number_mean: CCTE's Neural Network Formation Assay for Mean Number of Spikes in a Network Spike, Shafer Lab (AID 2284053). Put shortly:
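Primary rat cortical neurons on 48-well, 16-electrode MEA plates were exposed from plating to DIV 12, with dosing renewed on DIV 5 and 9. Spikes per network spike (0.05 s peak window) were recorded on DIV 5, 7, 9 and 12 and collapsed as trapezoidal AUC versus DMSO.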

Assay [15] is described as follows: CCTE_Shafer_MEA_dev_per_network_spike_spike_percent: CCTE's Neural Network Formation Assay for Percent of Spikes in a Network Spike, Shafer Lab (AID 2284054). Put shortly: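 Developing networks of rat cortical neurons are dosed at day 0 and recorded extracellularly four times up to day 12. The endpoint is the area under the curve of percent spikes in network spikes, fitted in the negative direction relative to DMSO.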

Assay [16] in a line: CCTE_Shafer_MEA_dev_LDH: CCTE's Lactate Dehydrogenase Assay for Cytotoxicity in the Neural Network Formation Assay, Shafer Lab (AID 2284068; active = hit-call score of the fitted dose curve at least 0.9, where 1 is the maximum;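 also: exposure for twelve days from plating with re-dosing on DIV 5 and 9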). Put shortly:
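Primary rat cortical neurons were plated on PEI/laminin MEA plates and exposed from day 0 for twelve days, with compound renewed at DIV 5 and 9. Cytotoxicity was determined by spectrophotometric LDH assay relative to DMSO.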

Assay [17] can be described thus: CCTE_Shafer_MEA_dev_mutual_information_norm: CCTE's Neural Network Formation Assay for Mutual Information Normalization, Shafer Lab (AID 2284091).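 As to AC50: mutual information between electrodes summarised as area under curve across four recording days; potency is for a decrease in mutual information relative to DMSO.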 In outline: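 Exposure of primary rat cortical neurons began at plating and ran to DIV 12, with full media and treatment renewal after DIV 5 and 9 recordings. Mutual information AUC (DIV 5–12) was analysed for loss versus DMSO.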

Assay [18] is described as follows: CCTE_Shafer_MEA_dev_correlation_coefficient_mean: CCTE's Neural Network Formation Assay for Mean Correlation Coefficient, Shafer Lab (AID 2284093).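 As to AC50: well mean pairwise spike train correlation integrated as AUC over recording days 5 to 12; potency fitted for loss of correlation relative to DMSO vehicle wells.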 In outline:
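Spontaneous activity recorded on days 5, 7, 9 and 12 post-plating; pairwise spike correlations are averaged across active electrodes and collapsed to an area-under-curve. Rat cortical cultures are dosed from plating through 12 days, with compound renewed at media changes.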

Assay [19] can be described thus: CCTE_Harrill_HTTr_Viability_MCF7: CCTE's 6-hour Cell Viability Assessment for the High-Throughput Transcriptomics (HTTr) Platform, in MCF-7 cells cultured in DMEM + 10% fetal bovine serum, Harrill Lab (AID 2284010). Put shortly:
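Propidium iodide exclusion, imaged by high-content analysis, gauged viability after a six-hour exposure across eight concentrations. Cells were MCF-7 grown in DMEM with 10% fetal bovine serum; fits run in both directions against DMSO.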

The nature of assay [20]: Tanguay_ZF_120hpf_MUSC: Oregon State University Tanguay Lab 120 Hour Post-fertilization zebrafish Assay for Muscle Malformation (AID 2284401). In outline:
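Scored as a binary brightfield endpoint at 120 hpf, fitted versus DMSO. Single dechorionated wild-type (Tropical 5D) zebrafish embryos per well, statically exposed at 28C from 6 hpf onward with final DMSO 0.64%.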

Records with an inconclusive call do not appear. Active and inactive are the calls of the source. The calls were made as follows, unless noted: active = hit-call score of the fitted dose curve at least 0.9, where 1 is the maximum; inactive = score below 0.9.

With `O=[As]O`, the AC50 is 2140 nM (active) in assay [1]; 1400 nM (active) in [2]; 1410 nM (active) in assay [3]; 2420 nM (active) in [4]; 1230 nM (active) in [5]; 2430 nM (active) in assay [6]. In addition, the AC50 in assay [7] is 2500 nM (active); in [8], 1690 nM (active); in assay [10], 1280 nM (active); in assay [11], 1670 nM (active); in [12] it was 1140 nM (active); in [13], 1080 nM (active). Further, the AC50 in assay [14] was 1140 nM (active); in [15] it was 1140 nM (active); in assay [16], 1090 nM (active); in assay [17], 1150 nM (active); in assay [18], 996 nM (active). Also, in assay [9], the call was inactive.

With `CNC(=O)Oc1cccc(C(C)C)c1`, the result in assay [19] was inactive.

`CO[Si](C)(CCC(F)(F)C(F)(F)C(F)(F)C(F)(F)C(F)(F)C(F)(F)F)OC`: the result in assay [20] was inactive.

Regarding `COC(=O)CCC(F)(F)C(F)(F)C(F)(F)C(F)(F)F`, the molecule was classed as inactive in [20].

For `O=C(F)C1(F)C(F)(F)C(F)(F)C(F)(F)C(F)(F)C1(F)F`, in assay [20], the molecule was called inactive.

Regarding `CCO[Si](CCC(F)(F)C(F)(F)C(F)(F)C(F)(F)C(F)(F)C(F)(F)F)(OCC)OCC`, the call in assay [20] was inactive.

With `O=C(O)C(F)(F)C(F)(F)C(F)(F)C(F)(F)C(F)(F)C(F)(F)C(F)(F)C(F)(F)C(F)(F)C(F)F`, the molecule was classed as inactive in assay [20].

For the molecule `O=C(O)C(F)(F)C(F)(F)C(F)(F)C(F)(F)F`, in [20], the call was inactive.

With `O=S(=O)(O)CCC(F)(F)C(F)(F)C(F)(F)C(F)(F)C(F)(F)C(F)(F)F`, the result in [20] was inactive.

For the molecule `OCC(F)(F)C(F)(F)C(F)(F)C(F)(F)C(F)(F)C(F)(F)CO`, the result in [20] was inactive.

`FC(F)(F)C(F)(F)C(F)(F)C(F)(F)C(F)(F)C(F)(F)C(F)(F)CCI`: the result in assay [20] was inactive.

On to `CN(C(=O)C(F)(F)C(F)(F)C(F)(F)F)[Si](C)(C)C`, for which, in [20], the result was inactive.

On to `O=C(O)C(F)(F)C(F)(F)C(F)(F)C(F)(F)C(F)(F)C(F)(F)C(F)(F)C(F)(F)C(F)(F)C(F)(F)C(F)(F)C(F)(F)F`, for which the outcome in assay [20] was inactive.

With `OC(O)(C(F)C(O)(O)C(F)(F)F)C(F)(F)F`, the outcome in [20] was inactive.

Turning to `O=C(O)C(F)(F)C(F)(F)F`, the outcome in assay [20] was inactive.

In the case of `C=CCN1CC[C@]23c4c5ccc(O)c4O[C@H]2C(=O)CC[C@@]3(O)[C@H]1C5`, the call in assay [1], in assay [2], in [4], in [6], in [7] and in assay [8] was inactive. Moreover, the call in assay [9], in assay [10], in [11], in [12], in assay [13] and in assay [14] was inactive. Further, the call in assay [15], in assay [16], in [17] and in assay [18] was inactive.

Take `C=CC(=O)OCCC(F)(F)C(F)(F)C(F)(F)C(F)(F)F`: the molecule was called inactive in assay [20].

Take `C=CC(=O)OCC(F)(F)C(F)(F)C(F)(F)C(F)(F)C(F)(F)C(F)(F)C(F)(F)F`: the call in assay [20] was inactive.

On to `C=CC(=O)OCCC(F)(F)C(F)(F)C(F)(F)C(F)(F)C(F)(F)C(F)(F)C(F)(F)C(F)(F)F`, for which the molecule was classed as inactive in assay [20].

Turning to `CC(C)(C)C(=O)CC(=O)C(F)(F)C(F)(F)C(F)(F)F`, in assay [20], the outcome was inactive.

Turning to `FC(F)(F)C(F)(F)C(F)(F)C(F)(F)C(F)(F)C(F)(F)C(F)(F)Br`, the call in [20] was inactive.

Regarding `FC(F)(F)C(F)(F)C(F)(F)C(F)(F)C(F)(F)C(F)(F)I`, the molecule was called inactive in [20].

Regarding `O=S(=O)(Cl)C(F)(F)C(F)(F)C(F)(F)C(F)(F)C(F)(F)C(F)(F)C(F)(F)C(F)(F)F`, the result in assay [20] was inactive.

On to `O=C(O)CCC(F)(F)C(F)(F)C(F)(F)F`, for which the molecule was called inactive in [20].

For `O=C(O)C(F)(F)C(F)(F)C(F)(F)C(F)(F)C(=O)O`, the call in assay [20] was inactive.

In the case of `FC(F)(F)C(F)(F)C(F)(F)C(F)(F)C(F)(F)C(F)(F)CC[Si](Cl)(Cl)Cl`, the result in [20] was inactive.

Consider `FC(F)(F)C(F)(F)C(F)(F)C(F)(F)CCI`, for which, in assay [20], the outcome was inactive.

For `O=C(O)C(F)(F)C(F)(F)C(F)(F)C(=O)O`, the molecule was classed as inactive in assay [20].

Turning to `C=CC(=O)OCC(F)(F)C(F)(F)C(F)(F)COC(=O)C=C`, the molecule was classed as inactive in assay [20].

A word on the AC50: it is the concentration giving half of the maximal activity seen.
